# Results: PubChem BioAssay (Tox21)
# Results filed as inconclusive are left out. Entries that show only a call come without a potency. The source made the active and inactive calls. Calls come from the whole dose curve. Non-standard residues stand in square brackets, D forms with d. Residues, ends and D or L forms follow the SMILES beside them. pGlu = O=C1CC[C@@H](C(=O)O)N1
# Test: qHTS assay for small molecule disruptors of the mitochondrial membrane potential - cell viability (AID 720634);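 note: human HepG2 liver cancer cells; nearly all actives have a fitted effect of over 20% in size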
# Conditions: HepG2 viability, ATP luminescence (CellTiter-Glo), 1 h; series mostly up to 83.2 µM
# In short: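 Cytotoxicity was measured by ATP quantitation in HepG2 wells that had first been treated with compound for 1 hr and stained with m-MPI dye; CellTiter-Glo incubation was 30 min at room temperature.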
row,SMILES,Potency
1,COc1cc2c(cc1OC)[C@@H](c1ccccc1)CN(C)CC2,inactive
2,CCC(Cc1c(I)cc(I)c(O)c1I)C(=O)O (centres undefined),inactive
3,CC(=O)Oc1cccc(C(=O)O)c1OC(C)=O,inactive
4,O=C(NNCS(=O)(=O)O)c1ccncc1,inactive
5,CO/N=C(\C(=O)N[C@@H]1C(=O)N2C(C(=O)O)=C(CSC(=O)c3ccco3)CS[C@H]12)c1csc(N)n1,inactive
6,O=c1[nH]cnc2[nH]cc(CN3CCCCC3)c12,inactive
7,CO/N=C(\C(=O)N[C@@H]1C(=O)N2C(C(=O)OCOC(=O)C(C)(C)C)=C(/C=C\c3scnc3C)CS[C@H]12)c1csc(N)n1,inactive
8,CCCC(=O)O[C@]1(C(=O)COC(C)=O)CC[C@H]2[C@@H]3C[C@H](F)C4=CC(=O)C=C[C@]4(C)[C@@]3(F)[C@@H](O)C[C@@]21C,inactive
9,CCCc1ccc(C(=O)O)cc1,inactive
10,CC1(C)S[C@@H]2[C@H](NC(=O)C(C(=O)Oc3ccc4c(c3)CCC4)c3ccccc3)C(=O)N2[C@H]1C(=O)O (some centres undefined),inactive
11,CO[C@@]1(NC(=O)C2SC(=C(C(N)=O)C(=O)O)S2)C(=O)N2C(C(=O)O)=C(CSc3nnnn3C)CS[C@@H]21 (some centres undefined),inactive
12,O=C1CCC(=O)N1CO,inactive
13,C[C@@H](O)[C@H]1C(=O)N2C(C(=O)[O-])=C(SC3Cn4cnc[n+]4C3)[C@H](C)[C@H]12 (some centres undefined),inactive
14,CC(C)[C@@H]1CC[C@@H](C)C[C@H]1OC(=O)c1ccccc1O,inactive
15,N#Cc1ccc2c(c1)N(CCCN1CCC(O)CC1)c1ccccc1S2,inactive
16,CO[C@H]1C[C@H](O[C@H]2[C@H](C)[C@@H](O[C@@H]3O[C@H](C)C[C@H](N(C)C)[C@H]3OC(C)=O)[C@@H](C)C[C@]3(CO3)C(=O)[C@H](C)[C@@H](OC(C)=O)[C@@H](C)[C@@H](C)OC(=O)[C@@H]2C)O[C@@H](C)[C@@H]1OC(C)=O,inactive
17,C[C@]12CC[C@@H]3c4ccc(OS(=O)(=O)O)cc4CC[C@H]3[C@@H]1CCC2=O,inactive
18,Nc1nc2c(c(=O)[nH]1)N(C=O)C(CNc1ccc(C(=O)N[C@@H](CCC(=O)O)C(=O)O)cc1)CN2 (some centres undefined),inactive
19,C/C=C(/CC[C@@H](C)[C@H]1CC[C@H]2C3=CC[C@H]4[C@H](C)[C@@H](O)CC[C@]4(C)[C@H]3CC[C@]12C)C(C)C,inactive
20,OC[C@H]1O[C@@H](n2cnc3c2NC=NC[C@H]3O)C[C@@H]1O,inactive

row,SMILES,Potency
1,O=C(O)c1nc(=O)[nH]c(=O)[nH]1,inactive
2,C=CCSSSCC=C,inactive
3,CS(=O)(=O)Nc1cc2occ(NC=O)c(=O)c2cc1Oc1ccccc1,inactive
4,CC(C(=O)O)c1ccc(C2CCCCC2)c2ccccc12 (centres undefined),inactive
5,CC[C@H](C)[C@H](NC(=O)[C@H](Cc1ccccc1)NC(=O)[C@H](C)NC(=O)[C@H](CC(=O)O)NC(=O)[C@H](CCCCN)NC(=O)[C@H](CO)NC(=O)[C@@H]1CCCN1C(=O)[C@@H]1CCC(=O)N1)C(=O)NCC(=O)N[C@@H](CC(C)C)C(=O)N[C@@H](CCSC)C(N)=O ([pGlu]PSKDAFIGLM-NH2),inactive
6,Cc1cccc(C)c1NC(=O)NC1=CCCN1C,inactive
7,Cn1cc(NC(=O)c2cc(NC(=O)c3cc(NC=O)cn3C)cn2C)cc1C(=O)NCCC(=N)N,inactive
8,CCCCCCCCCCCCCCCC(=O)O[C@@H]1[C@@H](O)[C@@H](O)[C@@H]([C@H](NC(=O)[C@@H]2C[C@@H](CCC)CN2C)[C@H](C)Cl)O[C@@H]1SC,inactive
9,Cc1cccc(Nc2ncccc2C(=O)O)c1C,inactive
10,NCCCNCCCCNC(=O)C(O)NC(=O)CCCCCCN=C(N)N (centres undefined),inactive
11,CC1(C)C2CC[C@]3(C)[C@H](C(=O)C=C4[C@@H]5C[C@@](C)(C(=O)O)CC[C@]5(C)CC[C@]43C)[C@@]2(C)CC[C@@H]1O[C@H]1O[C@H](C(=O)O)[C@@H](O)[C@H](O)[C@H]1O[C@@H]1O[C@H](C(=O)O)[C@@H](O)[C@H](O)[C@H]1O (some centres undefined),inactive
12,CN1c2c(nc(N)[nH]c2=O)NCC1CNc1ccc(C(=O)NC(CCC(=O)O)C(=O)O)cc1 (centres undefined),inactive
13,Oc1cc(O)cc(O)c1,inactive
14,NC(=O)OCC(O)COc1ccc(Cl)cc1 (centres undefined),inactive
15,O=C1NC(=O)[C@H]2[C@@H]1[C@@H]1C=C[C@H]2C1,inactive
16,CC(C)[C@H](N)C(=O)OCC(CO)OCn1cnc2c(=O)[nH]c(N)nc21 (some centres undefined),inactive
17,Cc1ncc(C[n+]2csc(CCOP(=O)(O)OP(=O)(O)O)c2C)c(N)n1,inactive
18,NCCCC[C@H](N)C(=O)O,inactive
19,CNCC(O)c1ccc(OC(=O)C(C)(C)C)c(OC(=O)C(C)(C)C)c1 (centres undefined),inactive
